# Screens: PubChem, National Center for Advancing Translational Sciences (NCATS)
# HEK cytotox: Cytotoxic Profiling in HEK 293 Cell Line of Diverse Libraries Using Quantitative High-Throughput Screening. HEK 293 viability, ATP luminescence (CellTiter-Glo), 48-72 h. Potency, µM (top dose mostly 115 µM), for inactives: top-dose activity change, negative = cytotoxicity, usual class: inhibitors. 94,000 tested, 6.6% active. AID 1345083, 2018; also: nearly all actives have a fitted effect of over 60% in size
#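 HEK 293 cells at 250 cells/well were exposed to compounds by pintool transfer for 48 or 72 hr at 37 degree Celsius, 5% CO2. Viability was read as ATP-coupled luminescence with CellTiter-Glo after 10 min at room temperature.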
# Luciferase inh: Firefly luciferase inhibition profiling of diverse chemical library using quantitative high-throughput screening | 76,000 tested, 2.5% active | Potency, µM (titrated, usually from 115 µM), most hits filed as inhibitors | Luciferin 4-monooxygenase (Photinus pyralis), P08659 | purified P. pyralis luciferase, luminescence, biochemical; also: nearly all actives have a fitted effect of over 65% in size
#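 FLuc 10nM, D-luciferin 10uM, ATP 10uM, Mg acetate 10mM, Tris acetate pH 7.5, Tween/BSA; cpd qHTS; enzyme added last; CCD luminescence.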
# 3T3 cytotox: Cytotoxic Profiling in NIH 3T3 Cell Line of Diverse Libraries Using Quantitative High-Throughput Screening | NIH 3T3 viability, CellTiter-Glo ATP luminescence, 48-72 h | Potency, µM (titrated, usually from 96.7 µM), for inactives: at the top dose activity change, negative = cytotoxicity, most hits filed as inhibitors | 94,000 tested, 4.3% active; also: nearly all actives have a fitted effect of over 55% in size
#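 First NIH 3T3 cells are plated at 400 cells/well; next compound is pinned in; then plates incubate 48 or 72 hr at 37 °C; finally CellTiter-Glo is added and luminescence read after 10 min.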
# hNpr1 antagonist: Natriuretic polypeptide receptor (hNpr1) antagonism - Primary qHTS; HEK293 hNpr1 GloSensor cGMP, ANP-stimulated luminescence; Atrial natriuretic peptide receptor 1 (Homo sapiens), P16066; AID 1347048, 2019; 76,000 tested, 1.6% active; Potency, µM (highest dose often 46.3 µM), for inactives: at the highest dose activity change, negative = inhibition, actives largely listed as inhibitors; calls by dose curve; also: nearly all actives have a fitted effect of over 60% in size
# Target sequence (P16066 whole entry, looked up): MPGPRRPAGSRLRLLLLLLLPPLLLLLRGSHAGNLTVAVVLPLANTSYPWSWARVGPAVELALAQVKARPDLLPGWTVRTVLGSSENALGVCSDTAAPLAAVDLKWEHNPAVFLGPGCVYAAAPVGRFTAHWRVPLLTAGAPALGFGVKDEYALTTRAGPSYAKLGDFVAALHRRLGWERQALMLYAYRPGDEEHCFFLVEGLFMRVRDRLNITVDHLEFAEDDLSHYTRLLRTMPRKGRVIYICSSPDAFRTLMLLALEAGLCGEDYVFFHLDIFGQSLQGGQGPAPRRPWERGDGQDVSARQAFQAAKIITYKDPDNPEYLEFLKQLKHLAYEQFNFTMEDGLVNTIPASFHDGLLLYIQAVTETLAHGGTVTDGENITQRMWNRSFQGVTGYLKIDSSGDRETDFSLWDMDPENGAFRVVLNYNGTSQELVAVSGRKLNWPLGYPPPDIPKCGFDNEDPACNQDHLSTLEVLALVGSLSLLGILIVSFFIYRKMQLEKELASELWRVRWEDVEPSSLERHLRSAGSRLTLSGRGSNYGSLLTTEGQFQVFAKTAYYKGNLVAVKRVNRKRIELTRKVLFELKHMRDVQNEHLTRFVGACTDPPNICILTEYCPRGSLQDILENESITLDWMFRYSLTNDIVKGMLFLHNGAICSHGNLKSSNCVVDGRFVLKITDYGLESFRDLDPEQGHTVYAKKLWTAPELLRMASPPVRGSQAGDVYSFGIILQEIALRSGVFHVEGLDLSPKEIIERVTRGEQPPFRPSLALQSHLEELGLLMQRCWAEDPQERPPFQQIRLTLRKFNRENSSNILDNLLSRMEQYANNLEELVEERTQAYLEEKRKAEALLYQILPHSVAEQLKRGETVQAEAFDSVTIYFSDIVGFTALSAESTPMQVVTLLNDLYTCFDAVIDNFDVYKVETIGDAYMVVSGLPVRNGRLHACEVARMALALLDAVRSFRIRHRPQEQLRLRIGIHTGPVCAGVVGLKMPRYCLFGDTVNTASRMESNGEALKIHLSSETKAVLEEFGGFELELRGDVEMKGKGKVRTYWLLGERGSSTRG
#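 HEK293 cells stably expressing human Npr1 and cGMP GloSensor pGS-40F, loaded 2 h with 2% GloSensor reagent, given compound 30 min at room temperature. Luminescence read before and 20 min after 0.1 nM hNppA.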
# Active calls of the source: *; i = inactive; ? = inconclusive; nt = not tested or not shown; [ ] = remark or other dose. An excerpt weighted towards active compounds, which were near 11% of everything screened. Unless noted, calls follow the shape of the dose curve; as a rule, active = well fitted curve in the direction sought with a large enough effect; inconclusive = small, poorly fitted or top-dose-only effect, or another doubt; inactive = no such curve, though single readings can be large; an effect the other way counts as inactive or inconclusive. % is scaled to controls: 0 for no effect and ±100 for the full control effect; potency is read from the fitted curve at half-maximal effect.
SMILES,HEK cytotox,Luciferase inh,3T3 cytotox,hNpr1 antagonist
COc1ccc(-c2cc(-c3ccc(F)cc3)cn3cncc23)cc1,100µM*,?,?,0.0%[70.6 µM]
c1c(CC2CCCCC2)nnn1[C@H]1CO[C@H]2[C@@H]1OC[C@@H]2NCC1CCCCC1,?,i,?,-21.2%[70.6 µM]
CCCCCCN1CCC2(CC1)Cc1ccccc1CNC2=O,-6.5%,nt,2.9%,nt
O=C(Nc1cnc(-c2cccc(Cl)c2)nc1)c1ccsc1,-13.6%,?,-26.3%,-17.0%
O=C(c1cc2ccccc2[nH]1)N1CCC(c2noc(C3CC3)n2)C1 (stereo not drawn),?,28.2µM*,?,?
O=C(CCCc1ccccc1)NCc1nnc2cc(-c3nc(C4CC4)no3)ccn12,?,i,-26.6%,-3.2%
CC(C)CCN1CC[C@H](c2nc3ccccc3[nH]2)C1,?,35.5µM*,-28.7%[230 µM],-4.5%[70.6 µM]
Cc1ccc(NC(=O)N2CCc3c(C(=O)N(C)C)cccc32)cc1,1.9%,15.8µM*,?,-0.7%
NC(=O)c1cccc(-c2cc(-c3cccnc3)c3cncn3c2)c1,?,i,?,-13.9%[70.6 µM]
N#Cc1cccc(CN2CC[C@H](c3nc4ccccc4[nH]3)C2)c1,50.1µM*,i,56.2µM*,-23.4%[70.6 µM]
CC1(c2ccccc2)N(Cc2ccccc2C#N)C(=O)OC12CCN(Cc1ccccn1)CC2 (stereo not drawn),?,i,-18.1%,-13.9%
COc1cccc(CNC(=O)c2cc(-c3ccc(F)cc3)nc3c2cnn3C)c1,28.2µM*,nt,?,nt
O=C1Nc2ccc(-c3ccc(Cl)cc3)cc2C(=O)N2CCN(C(=O)c3cccs3)C[C@H]12,-26.7%,i,?,1.3%
COCCNc1ncc(-c2ccc(F)cc2)c2c1OCC2,?,15.8µM*,?,0.7%[70.6 µM]
COc1ccc(C(=O)N2CCOc3ccc(CCC(N)=O)cc3C2)cc1F,-5.8%,i,-29.8%,7.8%
Cc1ccc(CN2C[C@@H]3C[C@H]2C(=O)N(CC2CC2)c2ccccc2O3)cc1,100µM*,i,100µM*,-18.4%[70.6 µM]
Cc1ccccc1C(=O)N1CCC(CCC(=O)N2CCN(c3ccccn3)CC2)CC1,?,31.6µM*,-14.8%,1.2%
O=[N+]([O-])c1cccc(-c2noc([C@@H]3Cc4nc[nH]c4CN3Cc3cccs3)n2)c1,?,i,79.4µM*,?
CNC(=O)[C@@H]1CN(Cc2ccc(Cl)cc2F)C[C@H]1CO,-14.1%,i,-17.8%,2.6%
COCc1cc(=O)n(CC(=O)Nc2cc(C)ccc2OC)c(N2CCOCC2)n1,?,i,?,-3.7%
O=C(NCc1cccc(F)c1)C1CCCN1C(=O)c1cccc(-c2ccccn2)c1 (stereo not drawn),-7.6%,nt,-8.9%,nt
CN(CC(O)COc1cccc(CNCCc2ccc(F)cc2)c1)C1CCCCC1 (stereo not drawn),17.8µM*,i,?,-9.2%
Cn1cc(CN2CCN3CCCC3C2)c(-c2ccc(C3CCCCC3)cc2)n1 (stereo not drawn),25.1µM*,?,?,5.8%
O=C(c1ccsc1)N1CC(Oc2ccc(-c3nc(-c4ccccc4)no3)cc2)C1,-29.6%,28.2µM*,-4.6%,1.7%
Cc1noc2c(N3CCNC(=O)C3)cc(-c3cccc(C(F)(F)F)c3)nc12,?,i,?,-25.3%[70.6 µM]
SMILES,HEK cytotox,Luciferase inh,3T3 cytotox,hNpr1 antagonist
CCN1c2cc(C(=O)Nc3cccc(C)c3)ccc2C(=O)N2CCCCCC21 (stereo not drawn),?,i,?,-2.3%
O=C(c1ccc(C(F)(F)F)cc1)N1CCc2nc(C3CC3)nc(-c3ccc(Cl)cc3)c2CC1,28.2µM*,i,?,2.5%
Cc1cc(C(=O)N2CCCCCCNC(=O)[C@@H]3C[C@@H](c4nc(Cc5ccccc5)no4)C[C@@H]32)n(C)n1,-1.0%,i,?,-13.1%
CCc1nc(CN2CCOC(c3ccc4cc(OC)ccc4c3)C2)no1 (stereo not drawn),?,39.8µM*,?,1.9%
O=C(CCC1CCN(c2cc(NC3CC3)ncn2)CC1)Nc1ccccc1,?,?,-24.4%,?
COCCCNc1ncnc2sc3c(c12)CCNC3,?,i,?,7.4%
CC1=C[C@@H](CNCCN2CCOCC2)[C@H](C(C)C)C[C@H]1Cc1nnc(-c2ccc(C)cc2)o1,39.8µM*,i,35.5µM*,-2.6%
Cn1cccc1CN1CCC2(CC1)CC(=O)N(c1ccccc1)c1ccccc1O2,22.4µM*,i,39.8µM*,-22.5%
O=C(Nc1ccccc1)c1cnc(-c2ccc(F)cc2)nc1-c1ccncc1,14.7%,i,?,-22.2%
C[C@H]1[C@@H]2[C@@H](O)C([C@H](C)C(=O)N(C)Cc3cccnc3)CC[C@@]2(C)CC[C@@H]1NC(=O)C1CCCCC1 (stereo partly drawn),-6.3%,i,?,7.2%
COC(=O)[C@@H]1Cc2c([nH]c3ccccc23)[C@H]2C[C@H](NCCN3CCOCC3)C[C@@H](c3ccc(F)cc3)N21,20µM*,i,25.1µM*,-25.1%
COCCNC[C@@H]1C=C(C)[C@H](Cc2nnc(-c3ccc(OC)cc3)o2)C[C@H]1C(C)C,28.2µM*,i,28.2µM*,1.4%[70.6 µM]
OC[C@@H]1O[C@H](CNCc2ccc(F)cc2)[C@H](N2CCN(c3ccccc3)CC2)[C@@H]1O,?,i,-16.2%,3.4%
O=C(c1cccc(-n2cnnc2)c1)N1CCCC(O)(CN2CCCC2)C1 (stereo not drawn),?,i,3.3%,4.0%
COc1ccccc1C(=O)N[C@@H]1CN(Cc2ccccn2)C[C@H]1CN(C)C,?,i,-16.6%,5.1%
CC(=O)NCC(=O)N1CCC(n2cc(-c3nc(-c4ccccc4)no3)nn2)CC1,-5.8%,?,-10.8%,-14.4%
O=C(c1cccc(Cl)c1)N1CCCC(c2nn(-c3ccccn3)c(=O)[nH]2)C1 (stereo not drawn),i,nt,-8.8%,nt
Cc1cn2c(=O)cc(CN3CC[C@@](C)(O)[C@@H](O)C3)nc2s1,-23.9%,i,-18.8%,-5.2%
Cc1ccc(C2Cn3nnc(C(=O)N4CCC(C(=O)NCCC5=CCCCC5)CC4)c3CO2)cc1 (stereo not drawn),10.4%,10µM*,i,-1.1%
Fc1ccc(OCCOC2CCNCC2)cc1,-2.2%,i,-5.8%,5.4%
FC(F)(F)c1cccc(C2=NOC3(CCCN(Cc4cccc5ccccc45)C3)C2)c1 (stereo not drawn),?,i,?,8.0%
O=C(NCC(F)(F)F)C1CCCN1Cc1ccc(-c2cncnc2)cc1 (stereo not drawn),-2.0%,nt,-4.2%,nt
O=C1COCC2(CN1Cc1ccccc1)CN(C(=O)C1(c3ccccc3)CC1)C2,-1.0%[172 µM],i,79.4µM*,5.5%[70.6 µM]
